Assay results reported in PubChem BioAssay.
Activity calls are given as the source filed them.

test: PSAC antagonists in infected red cells, primary screen, cell-based, P. falciparum Indochina, OD700, 18 h (AID 1157); details: P. falciparum Indochina infected erythrocytes, osmotic lysis OD700, 18 h; higher = more signal, called active from +8 up or from −8 down

Row | Compound | z-score
1 | C=CCC(OC(C)=O)[C@@H]1[C@@H](N(Cc2cccc3ccccc23)C(=O)c2ccc(-c3ccccc3)cc2)c2cc(OCCCO)ccc2N1C(=O)Cc1ccc2ccccc2c1 (stereo partly specified) | 0.309 (inactive)
2 | CC(C)NC(=O)[C@@]1(C)c2ccccc2C(=O)N(Cc2ccccc2)[C@H]1c1ccc(CO)cc1 | -0.851 (inactive)
3 | COC(=O)[C@@]1(Cc2ccccc2)[C@H]2c3cc(C(=O)N4CCCC4)n(Cc4ccc(OC)c(OC)c4)c3C[C@H]2CN1C(=O)c1ccccc1 | 0.861 (inactive)
4 | O=C1C[C@@](C(=O)NCc2ccccc2)(c2ccc([N+](=O)[O-])cc2)[C@@H](c2ccc(CO)cc2)N1C1CCCCC1 | -0.877 (inactive)
5 | [N-]=[N+]=Nc1ccccc1[C@@H]1OC(c2ccc(OCCCO)cc2)=N[C@]1(CCS(=O)(=O)c1ccccc1)C(=O)NCC(O)CO (stereo partly specified) | 2.07 (inactive)
6 | CCOC(=O)C[C@H]1[C@H](OC(=O)c2ccccc2-c2ccccc2)[C@@H](NC(=O)c2ccc3ccccc3c2)c2cc(OCCCO)ccc2N1C(=O)Cc1ccc(OC)cc1 | 0.281 (inactive)
7 | CCOC(=O)C[C@H]1[C@H](OC(=O)Cc2ccc3c(c2)OCO3)[C@@H](NC(=O)Cc2ccc(OC)cc2)c2cc(OCCCO)ccc2N1C(=O)Cc1ccc(OC)cc1 | -0.395 (inactive)
8 | Cc1ccc(C(C)CC(O)C2C=CC3C(=O)N(C)C(=O)C3N2Nc2ccccc2)o1 (stereo unspecified) | 1.17 (inactive)
9 | Cc1ccc(S[C@]2(C(=O)NCC(F)(F)F)CC(=O)N(Cc3ccccc3C(F)(F)F)[C@@H]2c2ccc(CO)cc2)cc1 | 0.135 (inactive)
10 | COC(=O)[C@]1(Cc2ccccc2)N=C(c2ccc(OCCCO)cc2)O[C@@H]1c1ccccc1CN=[N+]=[N-] | 4.7 (inactive)
11 | COC(=O)C(CC#Cc1ccc2c(c1)[C@]1(C(=O)N2)[C@H](c2ccc(OCCO)cc2)N2[C@H](c3ccccc3)[C@H](c3ccccc3)OC(=O)[C@H]2[C@@H]1C(=O)N1CCCCCCC1)C(=O)OC | 0.712 (inactive)
12 | C[C@]1(C(=O)O)c2ccccc2C(=O)N(Cc2cc(F)cc(C(F)(F)F)c2)[C@H]1c1ccc(CO)cc1 | -0.927 (inactive)
13 | O=C(NC1CC1)[C@@H]1c2ccccc2C(=O)N(CC23CC4CC(CC(C4)C2)C3)[C@H]1c1ccc(CO)cc1 | 0.181 (inactive)
14 | COC(=O)[C@@]1(Cc2ccc(OC)cc2)[C@H]2c3cc(C(=O)N4CCCC4)n(CCn4cc([N+](=O)[O-])nc4C)c3C[C@H]2CN1C(=O)c1ccccc1 | 0.543 (inactive)
15 | CC1CC/C=C\[C@H]2OC34C=CCN(c5ccc6ccccc6c5)C(=O)[C@H]3N(C(C)CO)C(=O)[C@@H]4C2C(=O)O1 (stereo partly specified) | 0.233 (inactive)
16 | O=C1C[C@]2(c3ccc([N+](=O)[O-])cc3)C(=O)N(C3CC3)c3cc(CO)ccc3[C@H]2N1C1CCCCC1 | -0.0894 (inactive)
17 | CCN(CC)c1ccc(N2CC=CC34O[C@@H]5C=CCCOC(=O)C5[C@H]3C(=O)N(C(C)CO)[C@@H]4C2=O)cc1 (stereo partly specified) | 0.353 (inactive)
18 | COC(=O)[C@@]1(Cc2ccccc2)[C@H]2c3cc(C(=O)N(C)C)n(CCO)c3C[C@H]2CN1C(=O)c1ccccc1 | 0.57 (inactive)
19 | COc1cc(CO)cc(I)c1O[C@H]1C=C(C(=O)NCCO)C[C@@H](NC2CCCCCC2)[C@@H]1O | 1.09 (inactive)
20 | O=C1C2C=CC(C(O)c3cccs3)N(Nc3ccc([N+](=O)[O-])cc3)C2C(=O)N1c1ccccc1 (stereo unspecified) | 0.753 (inactive)
21 | CCOC(=O)C[C@H]1[C@H](OC(=O)c2ccccc2-c2ccccc2)[C@@H](NC(=O)C2CCCCC2)c2cc(OCCCO)ccc2N1C(=O)c1ccc2ccccc2n1 | 0.255 (inactive)
22 | COC(=O)[C@@]1(Cc2ccc(F)cc2)[C@H]2c3cc(C(=O)N4CCCC4)n(Cc4ccccn4)c3C[C@H]2CN1C(=O)c1ccccc1 | 0.987 (inactive)
23 | C=C(CCCC)/C(=C/C[C@H](OC(=O)c1ccncc1)c1ccccc1OCCO)c1cc(C(=O)OC)ccc1OC | 1.44 (inactive)
24 | O=C(NCc1ccccc1)[C@@H]1c2ccccc2C(=O)N(Cc2cc(C(F)(F)F)cc(C(F)(F)F)c2)[C@H]1c1ccc(CO)cc1 | 0.352 (inactive)
25 | COc1ccc([Si](C)(C)[C@H]2[C@H](CCO)O[C@@]3(C(=O)N(Cc4ccc(NC(=O)[C@H](C)O)cc4)c4ccccc43)[C@@H]2C)cc1 | 2.46 (inactive)

test: modulators of S6 phosphorylation in cells, primary screen, cell-based, A549, cytoblot, luminescence, serum-stimulated (AID 1158); details: A549 phospho-S6 cytoblot, 5 h, higher = more signal;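 note: serum-stimulated A549 lung adenocarcinoma cells; signal is phosphorylated S6 detected by cytoblot immunostaining with HRP secondary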

Row | Compound | z-score
26 | CC(C)C(=C=CC[C@H](O)c1ccccc1OCCO)C[C@H](O)COCc1ccccc1 | -0.181
27 | CC(C)NC(=O)[C@@]1(c2ccc([N+](=O)[O-])cc2)CC(=O)N(CC23CC4CC(CC(C4)C2)C3)[C@@H]1c1ccc(CO)cc1 | -0.248
28 | CC(C)=C1C(=O)C(c2ccccc2)=C2CN3C(=O)N(CCc4ccccc4)C(=O)[C@]3(C)[C@H]21 | -0.832
29 | [N-]=[N+]=Nc1ccccc1[C@H]1OC(c2ccc(OCCCO)cc2)=N[C@@]1(Cc1ccccc1)C(=O)NCC(O)CO (stereo partly specified) | -0.0737
30 | COCCCNC(=O)[C@@]1(CCS(=O)(=O)c2ccccc2)COC(c2ccc(OCCCO)cc2)=N1 | -0.131
31 | CC(C)(C)N1CC=CC23O[C@@H]4C=CCOC(=O)[C@@H]4[C@H]2C(=O)N(CCO)[C@@H]3C1=O (stereo partly specified) | -0.694
32 | CN(C)CCCCNC(=O)[C@H]1C[C@H]2C(=O)NCC(=O)N2[C@H]1c1ccc(O)cc1 | -0.468
33 | CC(C)C(O)C1C=CC2C(=O)NC(=O)C2N1Nc1ccccn1 (stereo unspecified) | -0.846
34 | O=C1C2C=CC(C(O)c3ccc([N+](=O)[O-])cc3)N(Nc3ccccc3F)C2C(=O)N1c1ccccc1 (stereo unspecified) | -0.888
35 | CN(C)CCCC[C@@H]1NC(=O)[C@@H]2C[C@H](C(=O)NCCCCCN)[C@H](c3cccc(OCCO)c3)N2C1=O | 2.77
36 | CC1CC/C=C\[C@H]2OC34C=CCN(Cc5ccccc5)C(=O)[C@H]3N(CCCCCCO)C(=O)[C@@H]4C2C(=O)O1 (stereo partly specified) | 1.98
37 | C=CCC(OC(C)=O)[C@@H]1[C@@H](N(Cc2cccc3ccccc23)C(=O)c2ccc(-c3ccccc3)cc2)c2cc(OCCCO)ccc2N1C(=O)Cc1ccc2ccccc2c1 (stereo partly specified) | -0.242
38 | CC(C)NC(=O)[C@@]1(C)c2ccccc2C(=O)N(Cc2ccccc2)[C@H]1c1ccc(CO)cc1 | 1.64
39 | COC(=O)[C@@]1(Cc2ccccc2)[C@H]2c3cc(C(=O)N4CCCC4)n(Cc4ccc(OC)c(OC)c4)c3C[C@H]2CN1C(=O)c1ccccc1 | -0.321
40 | O=C1C[C@@](C(=O)NCc2ccccc2)(c2ccc([N+](=O)[O-])cc2)[C@@H](c2ccc(CO)cc2)N1C1CCCCC1 | 1.58
41 | [N-]=[N+]=Nc1ccccc1[C@@H]1OC(c2ccc(OCCCO)cc2)=N[C@]1(CCS(=O)(=O)c1ccccc1)C(=O)NCC(O)CO (stereo partly specified) | -0.158
42 | CCOC(=O)C[C@H]1[C@H](OC(=O)c2ccccc2-c2ccccc2)[C@@H](NC(=O)c2ccc3ccccc3c2)c2cc(OCCCO)ccc2N1C(=O)Cc1ccc(OC)cc1 | 0.12
43 | CCOC(=O)C[C@H]1[C@H](OC(=O)Cc2ccc3c(c2)OCO3)[C@@H](NC(=O)Cc2ccc(OC)cc2)c2cc(OCCCO)ccc2N1C(=O)Cc1ccc(OC)cc1 | 1.68

Row | Compound | z-score
44 | Cc1ccc(C(C)CC(O)C2C=CC3C(=O)N(C)C(=O)C3N2Nc2ccccc2)o1 (stereo unspecified) | -1.4
45 | Cc1ccc(S[C@]2(C(=O)NCC(F)(F)F)CC(=O)N(Cc3ccccc3C(F)(F)F)[C@@H]2c2ccc(CO)cc2)cc1 | -0.0621
46 | COC(=O)[C@]1(Cc2ccccc2)N=C(c2ccc(OCCCO)cc2)O[C@@H]1c1ccccc1CN=[N+]=[N-] | 0.614
47 | COC(=O)C(CC#Cc1ccc2c(c1)[C@]1(C(=O)N2)[C@H](c2ccc(OCCO)cc2)N2[C@H](c3ccccc3)[C@H](c3ccccc3)OC(=O)[C@H]2[C@@H]1C(=O)N1CCCCCCC1)C(=O)OC | -0.173
48 | C[C@]1(C(=O)O)c2ccccc2C(=O)N(Cc2cc(F)cc(C(F)(F)F)c2)[C@H]1c1ccc(CO)cc1 | 1.27
49 | O=C(NC1CC1)[C@@H]1c2ccccc2C(=O)N(CC23CC4CC(CC(C4)C2)C3)[C@H]1c1ccc(CO)cc1 | 0.268
50 | COC(=O)[C@@]1(Cc2ccc(OC)cc2)[C@H]2c3cc(C(=O)N4CCCC4)n(CCn4cc([N+](=O)[O-])nc4C)c3C[C@H]2CN1C(=O)c1ccccc1 | -0.108
51 | CC1CC/C=C\[C@H]2OC34C=CCN(c5ccc6ccccc6c5)C(=O)[C@H]3N(C(C)CO)C(=O)[C@@H]4C2C(=O)O1 (stereo partly specified) | -0.347
52 | O=C1C[C@]2(c3ccc([N+](=O)[O-])cc3)C(=O)N(C3CC3)c3cc(CO)ccc3[C@H]2N1C1CCCCC1 | -0.278
53 | CCN(CC)c1ccc(N2CC=CC34O[C@@H]5C=CCCOC(=O)C5[C@H]3C(=O)N(C(C)CO)[C@@H]4C2=O)cc1 (stereo partly specified) | -0.465
54 | COC(=O)[C@@]1(Cc2ccccc2)[C@H]2c3cc(C(=O)N(C)C)n(CCO)c3C[C@H]2CN1C(=O)c1ccccc1 | -0.935
55 | COc1cc(CO)cc(I)c1O[C@H]1C=C(C(=O)NCCO)C[C@@H](NC2CCCCCC2)[C@@H]1O | 0.565
56 | O=C1C2C=CC(C(O)c3cccs3)N(Nc3ccc([N+](=O)[O-])cc3)C2C(=O)N1c1ccccc1 (stereo unspecified) | -0.772
57 | CCOC(=O)C[C@H]1[C@H](OC(=O)c2ccccc2-c2ccccc2)[C@@H](NC(=O)C2CCCCC2)c2cc(OCCCO)ccc2N1C(=O)c1ccc2ccccc2n1 | -0.342
58 | COC(=O)[C@@]1(Cc2ccc(F)cc2)[C@H]2c3cc(C(=O)N4CCCC4)n(Cc4ccccn4)c3C[C@H]2CN1C(=O)c1ccccc1 | 0.0347
59 | C=C(CCCC)/C(=C/C[C@H](OC(=O)c1ccncc1)c1ccccc1OCCO)c1cc(C(=O)OC)ccc1OC | -0.166
60 | O=C(NCc1ccccc1)[C@@H]1c2ccccc2C(=O)N(Cc2cc(C(F)(F)F)cc(C(F)(F)F)c2)[C@H]1c1ccc(CO)cc1 | -0.0959
61 | COc1ccc([Si](C)(C)[C@H]2[C@H](CCO)O[C@@]3(C(=O)N(Cc4ccc(NC(=O)[C@H](C)O)cc4)c4ccccc43)[C@@H]2C)cc1 | 1.27
